# Experimental data from the supplement of paper PMC9694430.
# Counter-ions that a name gives are not always drawn.
# Columns and labels:
# Assay in all cases: thermal shift delta Tm vs DMSO control; higher = stronger stabilization (binding)
# Conditions in all cases: 12.5 µM; protein concentration 2 µM
# [1] = tested on: LOC_OS01G57100-cb003
# Outline: (§1)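 Compounds dissolved in DMSO were added to purified rice kinase domain constructs, which had been expressed in E. coli, for differential scanning fluorimetry. Each well held 19.5 μl of 2 μM kinase in 100 mM potassium phosphate pH 7.5, 150 mM NaCl, 10% glycerol and 5 × SYPRO Orange. Fluorescence was followed from 25°C to 95°C at a rate of 0.05°C/s. Shifts in Boltzmann-fitted melting temperature are triplicate means relative to DMSO-only protein.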
# [2] = tested on: LOC_OS01G60330-cb001
# Outline: as §1
# [3] = tested on: LOC_OS01G60700-cb002
# Outline: as §1
# [4] = tested on: LOC_OS01G63280-cb003
# Outline: as §1
# [5] = tested on: LOC_OS01G67340-cb003
# Outline: as §1
# [6] = tested on: LOC_OS01G70970-cb002
# Outline: as §1
# [7] = tested on: LOC_OS02G07810-cb001
# Outline: as §1
# [8] = tested on: LOC_OS02G08530-cb003
# Outline: as §1
# [9] = tested on: LOC_OS02G14120-cb001
# Outline: as §1
# [10] = tested on: LOC_OS02G17970-cb001
# Outline: as §1
Structure (SMILES),thermal shift delta Tm [1],thermal shift delta Tm [2],thermal shift delta Tm [3],thermal shift delta Tm [4],thermal shift delta Tm [5],thermal shift delta Tm [6],thermal shift delta Tm [7],thermal shift delta Tm [8],thermal shift delta Tm [9],thermal shift delta Tm [10]
Cc1ccc(-n2nc(C(C)(C)C)cc2NC(=O)Nc2ccc(OCCN3CCOCC3)c3ccccc23)cc1 [Doramapimod (BIRB 796)],1.19 °C,1.27 °C,0.98 °C,1.11 °C,0.16 °C,0.56 °C,0.89 °C,0.89 °C,0.95 °C,0.9 °C
c1cn2cc(-c3ccc4cn[nH]c4c3)nc(Nc3ccc(N4CCOCC4)cc3)c2n1 [Entospletinib (GS-9973)],2.14 °C,7.21 °C,1.39 °C,2 °C,2.82 °C,1.17 °C,-0.11 °C,3.77 °C,8.09 °C,0.54 °C
Cc1cc2c(F)c(Oc3ncnn4cc(OC[C@@H](C)OC(=O)[C@H](C)N)c(C)c34)ccc2[nH]1,2.01 °C,2.03 °C,1.53 °C,0.53 °C,0.06 °C,0.49 °C,0.41 °C,0.78 °C,0.99 °C,0.23 °C
COc1ccc(/C=C/C(=O)C2(C(=O)/C=C/c3ccc(OC)c(OC)c3)CCCCC2)cc1OC,2.18 °C,0.27 °C,0.41 °C,0.1 °C,0.3 °C,0.31 °C,0.4 °C,1.47 °C,0.46 °C,0.38 °C
CC(C)CC(NC(=O)C(Cc1ccccc1)NC(=O)C(CCC(N)=O)NC(=O)C(Cc1ccc(O)cc1)NC(=O)C(C)NC(=O)CNC(=O)C(CCCCN)NC(=O)C(Cc1c[nH]c2ccccc12)NC(=O)C(NC(=O)C(Cc1c[nH]c2ccccc12)NC(=O)C(CCCCN)NC(=O)CNC(=O)C(CC(N)=O)NC(=O)C(CCC(=O)O)NC(=O)C(Cc1c[nH]c2ccccc12)NC(=O)C(NC(=O)C(Cc1c[nH]c2ccccc12)NC(=O)C(CO)NC(=O)CNC(=O)C1CCCN1C(=O)C(Cc1c[nH]c2ccccc12)NC(=O)C(CCC(N)=O)NC(=O)C(Cc1ccccc1)NC(=O)CNC(=O)C(N)Cc1c[nH]cn1)C(C)O)C(C)O)C(=O)NC(CCCCN)C(=O)NCC(=O)NCC(=O)NCC(=O)NCC(=O)NC(CO)C(=O)NC(CCCNC(=N)N)C(=O)NC(CCCNC(=N)N)C(=O)NC(CCCNC(=N)N)C(=O)NC(CCCNC(=N)N)C(=O)NC(CCCNC(=N)N)C(=O)NC(CCCNC(=N)N)C(=O)NC(CCCNC(=N)N)C(=O)NC(CCCNC(=N)N)C(=O)NC(CCCNC(=N)N)C(=O)O (stereo not drawn),0.58 °C,0.74 °C,0.22 °C,0.38 °C,1.17 °C,0.55 °C,0.74 °C,0.87 °C,1.8 °C,-0.53 °C
NC(=O)c1ccc(N(C(N)=O)c2c(F)cccc2F)nc1-c1ccc(F)cc1F,-0.23 °C,-0.16 °C,0.91 °C,-0.21 °C,-0.08 °C,0.4 °C,0.66 °C,0.7 °C,-0.49 °C,0.09 °C
Cc1cn(-c2cc(NC(=O)c3ccc(C)c(Nc4nccc(-c5cccnc5)n4)c3)cc(C(F)(F)F)c2)cn1 [Nilotinib (AMN-107)],0.85 °C,1.29 °C,0.99 °C,0.49 °C,-0.08 °C,0.3 °C,0.5 °C,0.55 °C,0.37 °C,0.01 °C
CC(=O)O/N=C1/C(c2c(O)[nH]c3cc(Br)ccc23)=Nc2ccccc21 [BIO-acetoxime],-10.7 °C,0.36 °C,-0.6 °C,0.15 °C,-1.03 °C,-1.11 °C,–,2.87 °C,-2.97 °C,–
O=C(NC(NC(=S)Nc1ccc(F)c([N+](=O)[O-])c1)C(Cl)(Cl)Cl)C(c1ccccc1)c1ccccc1 (stereo not drawn),4.28 °C,8.97 °C,3.48 °C,–,0.17 °C,1.86 °C,3.38 °C,2.71 °C,2.37 °C,3.46 °C
Cn1cc(C2=C(c3ccc(Cl)cc3Cl)C(=O)NC2=O)c2ccccc21,6.65 °C,11.5 °C,4.75 °C,15.7 °C,–,7.16 °C,1.24 °C,3.23 °C,12.5 °C,1.77 °C
O=C1Nc2ccc(I)cc2/C1=C/c1cc(Br)c(O)c(Br)c1,7.97 °C,7.94 °C,2.48 °C,–,–,2.79 °C,3.4 °C,4.19 °C,5.66 °C,3.87 °C
c1cc(-c2cnn3cc(-c4ccc(OCCN5CCCCC5)cc4)cnc23)ccn1 [Dorsomorphin 2HCl],-0.53 °C,4.55 °C,0.2 °C,1.5 °C,6.09 °C,8.77 °C,0.33 °C,2.18 °C,8.01 °C,-0.02 °C
CN1CC(O)C2=C/C(=N/NC(N)=O)C(=O)C=C21 (stereo not drawn) [Carbazochrome],-0.08 °C,0.07 °C,0.11 °C,-0.22 °C,-0.39 °C,0.31 °C,-0.8 °C,0.45 °C,0.37 °C,-0.48 °C
"CN1CCN(c2ccc3nc(-c4c(N)c5c(F)cccc5[nH]c4=O)[nH]c3c2)CC1 [Dovitinib (TKI-258, CHIR-258)]",-0.17 °C,10.3 °C,1.43 °C,0.59 °C,2.72 °C,3.99 °C,0.53 °C,2.72 °C,4.01 °C,-0.27 °C
CC(=O)c1c(C)c2cnc(Nc3ccc(N4CCNCC4)cn3)nc2n(C2CCCC2)c1=O,-0.7 °C,1.73 °C,0.15 °C,-0.12 °C,1.56 °C,0.58 °C,-0.42 °C,1.29 °C,4.13 °C,0.68 °C
CCn1c(N)c(C(=O)NC)c(=O)c2ccc(C#CC(C)(O)COC)nc21 (stereo not drawn),0.95 °C,1.02 °C,1.1 °C,0.41 °C,0.38 °C,1.97 °C,0.99 °C,1.25 °C,1.34 °C,0.48 °C
CNC(=O)c1cc(Oc2ccc(NC(=O)Nc3ccc(Cl)c(C(F)(F)F)c3)cc2)ccn1 [Sorafenib Tosylate],4.07 °C,3.91 °C,1.77 °C,9.15 °C,0.52 °C,1.83 °C,2.2 °C,1.92 °C,3.45 °C,1.56 °C
O=C1NC(=O)/C(=C/c2ccc3nccc(-c4ccncc4)c3c2)S1,0.39 °C,0.51 °C,0.74 °C,-0.17 °C,0.62 °C,0.07 °C,0.58 °C,0.62 °C,3.14 °C,0.7 °C
O=c1c(O)c(-c2cc(O)c(O)c(O)c2)oc2cc(O)cc(O)c12 [Myricetin],7.25 °C,8.95 °C,-2.19 °C,–,2.79 °C,2.23 °C,2.22 °C,2.57 °C,2.73 °C,5.74 °C
CS(=O)(=O)c1cccc(CNc2nc(Nc3ccc4c(c3)CCC(=O)N4)ncc2C(F)(F)F)c1,1.78 °C,4.37 °C,0.7 °C,1.3 °C,1.2 °C,6.42 °C,1.43 °C,2.07 °C,5.48 °C,0.72 °C
O=C(Nc1cnn2ccc(N3CCC[C@@H]3c3cc(F)ccc3F)nc12)N1CC[C@H](O)C1 [Larotrectinib (LOXO-101) sulfate],1.19 °C,0.93 °C,0.28 °C,-0.24 °C,0.23 °C,0.22 °C,0.18 °C,0.6 °C,3.12 °C,0.72 °C
Nc1ccc(C(=O)Nc2cccc(-c3nc(N4CCOCC4)c4oc5ncccc5c4n3)c2)cn1,1.26 °C,1.1 °C,1.16 °C,-0.04 °C,-0.15 °C,0.23 °C,0.77 °C,1.1 °C,0.34 °C,0.35 °C
